According to PubChem BioAssay (NCI):
The panel holds about 79,000 compounds, 15% with a hit somewhere; the sample as a whole holds those more often. Active and inactive are the calls of the source. Cut-off read from the data, not from the text of the source: active = growth inhibition above about 70%; inactive = the rest.

What was measured:
[1] = NCI Yeast Anticancer Drug Screen. Data for the rad50 strain (AID 155);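 note: 0% = growth of vehicle-only cultures of the same strain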; details: S. cerevisiae rad50 strain growth inhibition, active compounds read high
How it was run: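 Cells are treated with compound, grown, and their growth is then scored against vehicle-only cultures of the same repair-deficient yeast strain.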

[2] = NCI Yeast Anticancer Drug Screen. Data for the mec2-1 strain (AID 157); details: S. cerevisiae mec2-1 strain, active compounds read high
How it was run: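 Yeast mec2-1 mutant treated with compound. Readout: growth inhibition vs vehicle controls.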

[3] = NCI Yeast Anticancer Drug Screen. Data for the sgs1 mgt1 strain (AID 161);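 note: 0% = growth of cultures given vehicle only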; details: S. cerevisiae sgs1 mgt1 strain, active compounds read high
How it was run: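 Genetically altered yeast, compound exposure, growth inhibition relative to vehicle.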

[4] = NCI Yeast Anticancer Drug Screen. Data for the cln2 rad14 strain (AID 165);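 note: 0% = growth equal to vehicle treated cultures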; details: S. cerevisiae cln2 rad14 strain, active compounds read high
How it was run: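 cln2 rad14 yeast strain; compound exposure; growth inhibition read vs vehicle controls.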

[5] = NCI Yeast Anticancer Drug Screen. Data for the bub3 strain (AID 167); details: S. cerevisiae bub3 mutant strain, active compounds read high
How it was run: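 Part of a panel of yeast mutants defective in DNA damage repair or cell cycle regulation. Each strain is grown with compound, and inhibition is calculated relative to solvent-treated cultures.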

[6] = NCI Yeast Anticancer Drug Screen. Data for the mlh1 rad18 strain (AID 175); details: S. cerevisiae mlh1 rad18 strain growth inhibition, active compounds read high
How it was run: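 Yeast w/ defined DNA-repair lesions; compound exposure; growth vs vehicle controls → % inhibition.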

[7] = at 5.0 µM (retest, dose inferred, filed as 0.5)
[8] = at 50.0 µM (retest, dose inferred, filed as 5.0)

Measured: growth inhibition

Cc1c(C)n(-c2ccccc2)c2nc(S(C)(=O)=O)nc(S(C)(=O)=O)c12
active: [1]; [8] 98% | [1]; at 50.0 µM 71.2% | [2]; [8] 98% | [2]; at 50.0 µM 79.3% | [3]; [8] 95% | [3]; at 50.0 µM 86.3% | [4]; [8] 97% | [4]; at 50.0 µM 86.4% | [5]; [8] 98% | [5]; at 50.0 µM 85% | [6]; [8] 86% | [6]; at 50.0 µM 87.2%
inactive: [1]; [7] 1% | [2]; [7] 8% | [3]; [7] -15% | [4]; [7] 40% | [5]; [7] 0% | [6]; [7] 31%

CC(C)(Sc1cc(Cl)c(Cl)c(Cl)c1)C(=O)OCCN1CCOCC1
inactive: [4]; [7] 59% | [6]; [7] 67%
active: [1]; [7] 78% | [1]; [8] 98% | [1]; at 50.0 µM 98.2% | [2]; [7] 77% | [2]; [8] 98% | [2]; at 50.0 µM 99.6% | [3]; [7] 87% | [3]; [8] 98% | [3]; at 50.0 µM 99.4% | [4]; [8] 96% | [4]; at 50.0 µM 98.3% | [5]; [7] 76% | [5]; [8] 92% | [5]; at 50.0 µM 99.2% | [6]; [8] 98% | [6]; at 50.0 µM 97.5%

CCOC1=C(NC(C)=O)C(=O)c2ccccc2C1=O
inactive: [1]; [7] 5% | [2]; [7] -7% | [3]; [7] -2% | [4]; [7] 60% | [5]; [7] 8% | [6]; [7] 2%
active: [1]; [8] 97% | [1]; at 50.0 µM 99% | [2]; [8] 97% | [2]; at 50.0 µM 85.9% | [3]; [8] 98% | [3]; at 50.0 µM 97.3% | [4]; [8] 97% | [4]; at 50.0 µM 83.3% | [5]; [8] 97% | [5]; at 50.0 µM 94.7% | [6]; [8] 98% | [6]; at 50.0 µM 97.7%

Cc1ccc(I)c(C(C)(C)O)c1
active: [1]; [8] 71% | [1]; at 50.0 µM 94.8% | [2]; [8] 75% | [3]; [8] 77% | [5]; [8] 86% | [5]; at 50.0 µM 95.2% | [6]; [8] 91% | [6]; at 50.0 µM 70.2%
inactive: [1]; [7] 4% | [2]; [7] 4% | [2]; at 50.0 µM 56.6% | [3]; [7] 4% | [3]; at 50.0 µM 58.6% | [4]; [7] 1% | [4]; [8] 30% | [4]; at 50.0 µM 30.8% | [5]; [7] -1% | [6]; [7] 7%

[N-]=[N+]=Nc1ccc(SSCCC(=O)ON2C(=O)CCC2=O)cc1
active: [1]; [8] 97% | [1]; at 50.0 µM 98.6% | [2]; [8] 98% | [2]; at 50.0 µM 98.8% | [3]; [8] 98% | [3]; at 50.0 µM 98.3% | [4]; [8] 97% | [4]; at 50.0 µM 97.8% | [5]; [8] 97% | [5]; at 50.0 µM 98.7% | [6]; [8] 98% | [6]; at 50.0 µM 98.5%
inactive: [1]; [7] 24% | [2]; [7] 20% | [3]; [7] 40% | [4]; [7] 4% | [5]; [7] 2% | [6]; [7] 38%

CCOC(=O)C(C(=O)OCC)C1(c2ccccc2)OC(=O)c2ccccc21 (stereo not given)
inactive: [1]; [7] 0% | [1]; [8] 13% | [1]; at 50.0 µM 0.55% | [2]; [7] 13% | [2]; [8] 27% | [2]; at 50.0 µM 5.3% | [3]; [7] -1% | [3]; [8] 21% | [3]; at 50.0 µM 52.9% | [4]; [7] -1% | [4]; [8] 17% | [4]; at 50.0 µM 19.1% | [5]; [7] -7% | [5]; [8] -6% | [5]; at 50.0 µM 8.8% | [6]; [7] -4% | [6]; [8] 5% | [6]; at 50.0 µM -8.55%

O=C(Nc1ccc(F)cc1)ON=C1CCCCC1
inactive: [1]; [7] 56% | [2]; [7] 46% | [3]; [7] 56% | [4]; [7] 33% | [5]; [7] 45% | [5]; [8] 66% | [6]; [7] 69%
active: [1]; [8] 99% | [1]; at 50.0 µM 90.2% | [2]; [8] 100% | [2]; at 50.0 µM 92.3% | [3]; [8] 99% | [3]; at 50.0 µM 91.5% | [4]; [8] 99% | [4]; at 50.0 µM 90.8% | [5]; at 50.0 µM 91.1% | [6]; [8] 99% | [6]; at 50.0 µM 90.4%

O=C(O)CC(CCCc1ccccc1)C(=O)O (stereo not given)
inactive: [1]; [7] -1% | [1]; [8] -3% | [1]; at 50.0 µM -7.45% | [2]; [7] -41% | [2]; [8] -3% | [2]; at 50.0 µM 15.4% | [3]; [7] -1% | [3]; [8] -4% | [3]; at 50.0 µM -10.8% | [4]; [7] -2% | [4]; [8] -1% | [4]; at 50.0 µM 40.9% | [5]; [7] -5% | [5]; [8] -7% | [5]; at 50.0 µM -1.1% | [6]; [7] 0% | [6]; [8] -4% | [6]; at 50.0 µM 2.55%

CCCCCCC(=O)CC(SCCN)c1ccccc1Cl (stereo not given)
active: [1]; at 50.0 µM 99.2% | [2]; at 50.0 µM 99.4% | [3]; at 50.0 µM 99.2% | [4]; [8] 99% | [4]; at 50.0 µM 98.3% | [5]; [8] 99% | [5]; at 50.0 µM 98.9% | [6]; at 50.0 µM 98.8%
inactive: [1]; [7] 9% | [1]; [8] 52% | [2]; [7] -5% | [2]; [8] 56% | [3]; [7] -12% | [3]; [8] 48% | [4]; [7] 12% | [5]; [7] -5% | [6]; [7] 1% | [6]; [8] 55%

c1ccc(N=C2c3ccsc3C(=Nc3ccccc3)c3ccsc32)cc1
active: [1]; [8] 98% | [1]; at 50.0 µM 80% | [2]; [8] 98% | [2]; at 50.0 µM 75.5% | [3]; [8] 93% | [3]; at 50.0 µM 81.7% | [4]; at 50.0 µM 84.5% | [5]; [8] 97% | [5]; at 50.0 µM 81.6% | [6]; [8] 97% | [6]; at 50.0 µM 85.6%
inactive: [1]; [7] 25% | [2]; [7] 22% | [3]; [7] 21% | [4]; [7] 5% | [4]; [8] 53% | [5]; [7] 51% | [6]; [7] 29%
